The conditions of assay [1]: Ebola virus entry assay, green fluorescence channel.
The conditions of assay [2]: Ebola virus entry assay, blue channel fluorescence.
For assay [3] the following is noted: Ebola virus entry assay, ratio channel.
The conditions of assay [4]: Ebola virus entry assay, green channel fluorescence.
The conditions of assay [5]: Ebola virus entry assay, reporter ratio channel; Channel type: primary.

Unmarked numbers belong to inactive results. For part of these data: Measured potencies and affinities stand elsewhere. Active and inactive are the calls of the source. No rule for the calls is given here.
For efficacy in this document: 0% is about no effect.

Turning to `O=C(Nc1ccc(Cl)cc1)Nc1ccc(Cl)c(Cl)c1`, the efficacy in assay [1] is -28.2%. Further, the AC50 (in general, the concentration at which the activity in the assay is half-maximal) in assay [2] is 15.8 µM (active); in assay [3], 12.6 µM (active); in assay [5], 12.6 µM (active). Further, the compound was classed as inactive in assay [4].
Take `CC(C)=CCN1CC[C@@]2(C)c3cc(O)ccc3C[C@@H]1[C@@H]2C`: the efficacy in assay [1] was 36%. Besides, the AC50 in assay [2], in assay [3] and in assay [5] was 31.6 µM (active) throughout. In addition, in assay [4], the compound was called inactive.
For the compound `O=C(Nc1ccc([N+](=O)[O-])cc1Cl)c1cc(Cl)ccc1O`, the efficacy in assay [1] was 35.2%. Moreover, the AC50 in assay [2] is 0.891 µM (active); in assay [3], 1 µM (active); in assay [5], 1 µM (active). The call in assay [4] was inactive.
For the compound `CN(C)C(=S)SSC(=S)N(C)C`, the efficacy in assay [1] was -47%. Also, the AC50 in assay [2], in assay [3] and in assay [5] was 1.26 µM (active) each time. Besides, the call in assay [4] was inactive.
Regarding `Cc1cccc(Nc2cc(Cl)nc(SCC(=O)O)n2)c1C`, in assay [1], the efficacy was 19.8%. Also, the outcome in assay [2], in assay [3], in assay [4] and in assay [5] was inactive.
As to `Cc1ccc(CCn2c3c(c4cc(Cl)ccc42)CN(C)CC3)cn1`, in assay [1], the efficacy was 26.4%. For the same compound, the AC50 was 14.1 µM (active) in assay [2], 17.8 µM (active) in assay [3] and 17.8 µM (active) in assay [5]. Besides, the outcome in assay [4] was inactive.
With `CC(C)C[C@@H](N)C(=O)O`, the efficacy in assay [1] was 14.3%. The compound was classed as inactive in assay [2], in assay [3], in assay [4] and in assay [5].
On to `Clc1ccc(Nc2nnc(Cc3ccncc3)c3ccccc23)cc1`, for which the efficacy in assay [1] was -25.3%. The AC50 was 15.8 µM (active) in assay [2] and 31.6 µM (active) in assay [5]. Besides, the outcome in assay [3] and in assay [4] was inactive.
Regarding `CCOC(=O)c1ccc(OC(=O)CCCCCN=C(N)N)cc1`, the efficacy in assay [1] was -11.5%. The result in assay [2], in assay [3], in assay [4] and in assay [5] was inactive.
Turning to `COc1ccc(OC)c(CC(C)N)c1` (stereo not given), the efficacy in assay [1] was 40.3%. In addition, the AC50 in assay [2] and in assay [5] was 31.6 µM (active) in each case. Moreover, the outcome in assay [3] and in assay [4] was inactive.
Regarding `C[C@]12CC[C@@H]3c4ccc(O)cc4CC[C@H]3[C@@H]1C[C@@H](O)[C@@H]2O`, the efficacy in assay [1] is -24.2%. For the same compound, the AC50 was 20 µM (active) in assay [2] and 35.5 µM (active) in assay [5]. In addition, the result in assay [3] and in assay [4] was inactive.
In the case of `CC(Cc1cccc(C(F)(F)F)c1)NCCOC(=O)c1ccccc1` (stereo not given), the efficacy in assay [1] was 23%. For the same compound, the AC50 is 31.6 µM (active) in assay [2], 28.2 µM (active) in assay [3] and 28.2 µM (active) in assay [5]. The outcome in assay [4] was inactive.
As for `CCS(=O)(=O)C(C)(C)S(=O)(=O)CC`, the efficacy in assay [1] is -10.5%. In addition, the result in assay [2], in assay [3], in assay [4] and in assay [5] was inactive.
On to `CC(C)OC(=O)C(C(=O)OC(C)C)=C1SC=CS1`, for which the efficacy in assay [1] is -38.6%. Moreover, the half-maximal activity concentration (AC50) in assay [2] is 39.8 µM (active). For the same compound, the outcome in assay [3], in assay [4] and in assay [5] was inactive.
On to `C[C@H]1CNCCc2ccc(Cl)cc21`, for which the efficacy in assay [1] is 45.2%. The concentration at half-maximal activity (AC50) in assay [2] is 20 µM (active); in assay [5], 39.8 µM (active). In addition, the outcome in assay [3] and in assay [4] was inactive.

Values taken from PubChem BioAssay (NCATS).
